Experimental data published in PubChem BioAssay AID504339 (National Center for Advancing Translational Sciences (NCATS), 2011).
Screen size: about 390,000 compounds; about 17,000 (4.4%) were called active. Inconclusive results (about 8%) are left out. Calls follow the shape of the dose curve; as a rule, active = well fitted inhibition curve with a large enough effect; inconclusive = small, poorly fitted or top-dose-only effect; inactive = no such curve, though single readings can be large or run the other way. What follows is part of a selection rich in actives, with near analogues and random picks from the rest. A call without a number means that no potency is given here.

Target: Lysine-specific demethylase 4A (Homo sapiens) (UniProt O75164)
Test: qHTS Assay for Inhibitors of JMJD2A-Tudor Domain; also: nearly all actives have a fitted effect of over 50% in size
Settings: AlphaScreen JMJD2A-Tudor / H3K4me3 peptide binding; series mostly up to 114 µM
Potency is read from the fitted curve at half-maximal effect.

Sequence of Lysine-specific demethylase 4A (Homo sapiens) (O75164 whole entry, looked up, the tested form may be a part): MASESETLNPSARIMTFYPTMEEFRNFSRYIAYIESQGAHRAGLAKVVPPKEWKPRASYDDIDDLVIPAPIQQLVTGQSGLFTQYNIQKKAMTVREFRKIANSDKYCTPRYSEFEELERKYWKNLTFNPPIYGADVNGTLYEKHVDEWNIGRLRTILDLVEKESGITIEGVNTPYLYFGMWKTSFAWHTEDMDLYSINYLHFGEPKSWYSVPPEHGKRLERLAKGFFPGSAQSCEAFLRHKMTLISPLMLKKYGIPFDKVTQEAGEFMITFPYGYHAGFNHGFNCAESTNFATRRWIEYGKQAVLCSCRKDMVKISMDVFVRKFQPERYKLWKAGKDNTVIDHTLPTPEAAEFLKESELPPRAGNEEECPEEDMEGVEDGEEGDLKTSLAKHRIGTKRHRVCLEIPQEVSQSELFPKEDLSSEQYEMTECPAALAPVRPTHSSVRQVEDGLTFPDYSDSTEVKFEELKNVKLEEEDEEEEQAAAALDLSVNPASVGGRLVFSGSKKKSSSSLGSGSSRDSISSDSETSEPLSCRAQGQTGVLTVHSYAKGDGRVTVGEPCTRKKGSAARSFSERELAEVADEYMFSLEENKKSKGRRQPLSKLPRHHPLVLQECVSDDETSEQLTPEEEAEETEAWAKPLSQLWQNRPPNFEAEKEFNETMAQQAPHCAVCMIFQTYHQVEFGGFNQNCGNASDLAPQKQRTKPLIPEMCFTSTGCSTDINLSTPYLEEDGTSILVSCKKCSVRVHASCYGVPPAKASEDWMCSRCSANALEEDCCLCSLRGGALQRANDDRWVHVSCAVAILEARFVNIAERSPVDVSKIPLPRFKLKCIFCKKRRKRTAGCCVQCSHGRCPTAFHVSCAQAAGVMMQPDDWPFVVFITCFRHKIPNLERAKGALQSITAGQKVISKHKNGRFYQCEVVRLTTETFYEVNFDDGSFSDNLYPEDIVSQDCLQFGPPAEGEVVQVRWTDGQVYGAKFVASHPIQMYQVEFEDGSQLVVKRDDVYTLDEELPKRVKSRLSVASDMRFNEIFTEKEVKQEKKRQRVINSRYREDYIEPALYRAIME

SMILES | Potency
Cc1cc(C)c(C=NNc2nc3c([nH]2)c(=O)n(C)c(=O)n3C)c(C)c1 | inactive
CC(=O)Nn1cc2c(=O)n(C)c(=O)n(C)c2c1 | inactive
CC(=O)c1ccc(NC(=O)COc2ccccc2-c2nc(-c3ccccc3)no2)cc1 | inactive
COc1ccc(Cc2nc3ccc(C(=O)NCc4ccccc4C)cc3o2)cc1 | inactive
O=C(Nc1ccc(F)cc1F)c1cnn(-c2ccc(F)cc2)c1-n1cccc1 | inactive
COc1ccc(-c2nc(SCC(=O)N3CCOCC3)n[nH]2)cc1 | inactive
COc1ccc(NC(=O)C(c2ccccc2)N2Cc3ccccc3C2=O)cc1 (configuration not stated) | inactive
COC(=O)c1ccc(OC)c(Cn2c(=O)n(Cc3ccccc3)c(=O)c3c2c2cc(OC)ccc2n3C)c1 | inactive
O=C(CSc1nnnn1C1CCCC1)N1CCCCC1 | inactive
Cc1ccc(S(=O)(=O)N2CCCc3cc(NS(=O)(=O)c4cc(C)ccc4C)ccc32)cc1 | inactive
Cc1[nH]c2ccc(S(N)(=O)=O)cc2c1C | inactive
Cc1ccc(C)n1-c1nnc(N2CCC(C(=O)NCc3ccccc3Cl)CC2)s1 | inactive
COC(=O)c1c(C)c(C)nc(N)c1C#N | inactive
O=C(CN1CCN(C(=O)c2ccco2)CC1)Nc1ccc(Cl)c(C(F)(F)F)c1 | inactive
COc1ccc(N2C(=O)C(CC(=O)Nc3ccccc3)N(Cc3ccc(OC)c(OC)c3)C2=O)cc1 (configuration not stated) | inactive
Cc1cc(Cl)ccc1NC(=O)Cc1ccc(NC(=O)N2CCCCc3ccccc32)cc1 | inactive
Cc1ccccc1-c1nc2cc(NC(=O)c3cccc(OCCC(C)C)c3)ccc2o1 | inactive
COc1ccc(NC(=O)NC(C)c2c(-n3cccc3)sc(C)c2C)cc1OC (configuration not stated) | 50.1 µM (active)
Cc1cc(C)c(C2C3=C(Nc4c2c(C)nn4-c2ccccn2)c2ccccc2C3=O)c(C)c1 (configuration not stated) | 25.1 µM (active)
CC(=O)N1CCN(CC(=O)Nc2ccc(SC(F)F)cc2)CC1 | inactive
Cc1nn(CC(=O)O)c(=O)c2cc3cc(F)ccc3n12 | inactive

SMILES | Potency
S=c1[nH]nc(-c2ccc(Cl)cc2)n1CC1CCCO1 (configuration not stated) | 8.91 µM (active)
COC(=O)c1c(NC(=O)c2cc(=O)c3c(C)cc(C)cc3o2)sc2c1CCCC2 | inactive
O=C(OCC#CCSc1nnc(-c2ccco2)o1)c1ccc(F)cc1 | inactive
COC(=O)/C=C\C(=O)Nc1cccc([N+](=O)[O-])c1 | 17.8 µM (active)
CSc1ccc(CNCCN2CCOCC2)cc1 | inactive
O=S(=O)(c1ccc(Br)cc1)c1nnn2c1nc(N1CCOCC1)c1sccc12 | inactive
O=C(Nc1ccc(S(=O)(=O)Nc2ccccn2)cc1)c1ccccc1 | inactive
Cc1ccc(Nc2cc(C)nc3c(C)ccc([N+](=O)[O-])c23)cc1 | 35.5 µM (active)
Cc1cccc2c1-c1sc(C(=O)Nc3ccc(F)cc3F)cc1CO2 | inactive
CC(C)Cc1nc(N2CCOCC2)c(C#N)c2c1CCC2 | inactive
COc1ccc(C2Nc3ccccc3C(=O)N2Cc2ccco2)cc1COc1cccc(NC(C)=O)c1 (configuration not stated) | 50.1 µM (active)
COc1ccc(-c2nnc(SCC(=O)Nc3ccc(C(C)C)cc3)nc2-c2ccc(OC)c(OC)c2)cc1OC | inactive
CCc1nnc(SCc2c(F)cccc2Cl)c2cc3sccc3n12 | inactive
O=C(NCC1CCN(Cc2ccccc2Cl)CC1)Nc1cccc(Cl)c1 | inactive
Cc1cnc(NC(=O)c2ccccn2)s1 | 56.2 µM (active)
COc1ccc(CCNC(=O)CCCn2c(=O)c3ccccc3n(Cc3ccc(C)cc3)c2=O)cc1OC | inactive
COc1ccc(S(=O)(=O)Nc2cc3c(C(=O)OC(C)C)c(C)oc3c3ccccc23)cc1 | inactive
Oc1ccccc1-c1nc2ccc(Cl)cn2c1Nc1ccc2c(c1)OCCO2 | inactive
c1ccc(C(=NNc2nc3ccccc3s2)c2ccccn2)cc1 | 31.6 µM (active)
Cc1ccccc1OCC(=O)Nc1nnc(S(=O)(=O)N2CCCC2)s1 | inactive
COCCn1c(SCC(=O)c2cc(C)ccc2C)nc2cc(C(=O)NC3CCCC3)ccc2c1=O | inactive

SMILES | Potency
O=S(=O)(c1ccccc1)N1CCc2ccccc21 | inactive
CCCCc1nn2c(=O)cc(COC(=O)c3cccc(NC(=O)COc4ccccc4)c3)nc2s1 | inactive
CCC(=O)c1ccc(OCC(O)Cn2nc(C)c(C(C)=O)c2C)cc1 (configuration not stated) | inactive
Cc1cc(Br)ccc1NC(=S)NC1CCCC1 | inactive
CCOC(=O)c1[nH]cnc1C(=O)NC1CCCCC1 | 3.98 µM (active)
C=CCOc1cccc(CNn2cn[nH]c2=S)c1 | 22.4 µM (active)
CC(CN1CCCCC1)OC(=O)c1ccccc1Cl (configuration not stated) | inactive
COc1ccc(/C=C/c2noc(-c3ccccc3O)n2)cc1OC | inactive
COc1ccc(NC(=O)CN(C)C(=O)c2n[nH]c3ccccc23)cc1 | inactive
Cc1cc(=O)oc2cc(OC(C)C(=O)Nc3ccc(N4CCOCC4)cc3)ccc12 (configuration not stated) | 89.1 µM (active)
O=C(Nc1ccc(OC(F)(F)F)cc1)c1cc2c(=O)n3ccccc3nc2s1 | inactive
O=C1c2cccc3cccc(c23)C(=O)N1CCCCCc1n[nH]c(=S)o1 | 89.1 µM (active)
CC(=O)Nc1ccc(NC(=O)CCCc2nc(-c3ccc(C(C)(C)C)cc3)no2)cc1 | inactive
Cc1nc2nc(NCc3cccc(Br)c3)[nH]n2c(=O)c1Cc1ccccc1 | inactive
COc1ccc(C(=O)Nc2nonc2-c2ccc(OC)c(OC)c2)cc1Cl | inactive
O=C(Cn1c(-c2cccs2)cc2ccccc21)NCCc1ccc(Cl)cc1 | inactive
COc1ccc(NC(=S)NCC2CCN(c3ccc(OC)cc3)C2)cc1 (configuration not stated) | 35.5 µM (active)
COC(=O)c1cnn(-c2ccc(C(=O)Nc3ccc(OC(F)(F)F)cc3)cc2)c1N | inactive
COc1ccc(CNCCCNCc2ccc(OC)c(OC)c2)cc1OC | inactive
Cc1nc(SCC(=O)N2CCN(c3ccccc3)CC2)[nH]c(=O)c1C | inactive
